According to PubChem BioAssay AID778 (Sanford-Burnham Center for Chemical Genomics, 2007):
The whole screen tested about 96,000 compounds, of which about 20,000 (21%) were called active.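 The calls were made as follows: active = CYP2C19 inhibition above a set limit at 5 µM in the primary screen (cut at about 50% in these data); inactive = the rest.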 Only a sample is shown.

Biological target: Cytochrome P450 2C19 (Homo sapiens) (UniProt P33261)
Assay: blockers of cytochrome P450 2C19 activity – biochemical, luminescence, ADME assay, primary screen (AID 778);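 also: plate controls were negative control wells for no effect and 2.5 mM tranylcypromine positive control for full effect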
Details: CYP2C19 Supersomes, luciferin-H EGE luminescence, 30 min; at 5 µM; hits give high values

Cytochrome P450 2C19 (Homo sapiens), sequence (P33261 whole entry, looked up): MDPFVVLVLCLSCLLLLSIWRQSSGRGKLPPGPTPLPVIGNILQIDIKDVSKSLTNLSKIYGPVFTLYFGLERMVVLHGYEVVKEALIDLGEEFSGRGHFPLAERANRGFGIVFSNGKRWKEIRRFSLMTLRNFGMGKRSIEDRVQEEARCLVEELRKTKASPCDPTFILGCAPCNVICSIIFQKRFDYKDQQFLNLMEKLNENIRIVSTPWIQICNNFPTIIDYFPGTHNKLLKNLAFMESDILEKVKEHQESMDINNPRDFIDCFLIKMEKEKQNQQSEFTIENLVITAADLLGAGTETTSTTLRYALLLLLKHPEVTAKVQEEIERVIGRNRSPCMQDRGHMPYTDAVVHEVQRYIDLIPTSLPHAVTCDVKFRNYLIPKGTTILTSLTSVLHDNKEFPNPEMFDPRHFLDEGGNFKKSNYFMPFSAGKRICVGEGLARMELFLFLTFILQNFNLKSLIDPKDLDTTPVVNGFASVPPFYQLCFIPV

Compound	inhibition
CC(=O)N1CC2(C)CN(C(C)=O)CC(C)(C1)C2=O	79.3% (active)
CCOc1c(OC)cc(C2C(C#N)=C(N)Oc3n[nH]c(-c4ccncc4)c32)cc1OC (configuration not stated)	-7% (inactive)
O=S(=O)(N1CCCCC1)N1CCNCC1	-28.7% (inactive)
COc1ccc(C)cc1NC(=O)CCC(=O)Nc1nnc(C(F)(F)F)s1	-1.8% (inactive)
NS(=O)(=O)c1ccc(Nc2nc(-c3ccccc3)cs2)cc1	28.5% (inactive)
Brc1ccc(OCCn2ccnc2)cc1	91.7% (active)
COc1ccc2nc(NC3=NCN(CC4CCCO4)CN3)nc(C)c2c1 (configuration not stated)	2% (inactive)
COc1ccc(C)cc1S(=O)(=O)NC1CCCCC1	15% (inactive)
Cc1ccc(SCC(=O)NC(=O)NCc2ccco2)c(C)c1	27% (inactive)
C/C(=C\C(=O)c1cccnc1)Nc1ccc(C)c(C)c1	37.2% (inactive)
O=C(OC1CCCCC1=O)c1cccc(S(=O)(=O)NCc2ccccc2)c1 (configuration not stated)	41.1% (inactive)
O=S(=O)(c1cnccc1N1CCN(/N=C/c2ccc(Br)cc2)CC1)N1CCCCC1	-12% (inactive)
CCCC(=O)N1c2ccccc2NC2=C(C(=O)CCC2)C1c1ccc(F)cc1 (configuration not stated)	48.1% (inactive)
C#CCNc1nc(C(C)C)nc2c1nnn2Cc1ccccc1F	37.3% (inactive)
CCc1nc2ccccc2n(CCOCCOCCn2c(=O)c(CC)nc3ccccc32)c1=O	24.1% (inactive)
CC(=O)c1nn(-c2cccc(Br)c2)cc1C(=O)c1cccc2ccccc12	9.4% (inactive)
O=C(Nn1cc(C(=O)N2CCN(c3ccccc3F)CC2)c2ccccc2c1=O)c1cnccn1	9.8% (inactive)
CCOC(=O)c1nnn(-c2nonc2OC)c1-c1ccccc1	60.7% (active)
C=C(C)CSc1nnc(-c2ccc(C)cc2)n1N	17% (inactive)
CC(C)C(=O)NC(=S)Nc1ccccc1F	25.4% (inactive)
CCCOC(=O)c1[nH]c2c(c1C)C(=O)CC(c1cc(OC)c(OC)c(OC)c1)C2 (configuration not stated)	38.4% (inactive)
CCC(=O)Nc1sc(C(=O)N2CCCCC2)c(C)c1C#N	19.7% (inactive)
Cn1nc(-c2ccc(Cl)cc2)c2cc(C(=O)NCc3ccco3)sc21	24.9% (inactive)
O=C(CN1C(=O)NC2(CCCC2)C1=O)Nc1ccc(F)c(F)c1F	0.4% (inactive)
CCOC(=O)/C(=C\c1ccc([N+](=O)[O-])cc1)C(=O)c1cc(C(C)=O)c(Nc2ccccc2)s1	62.8% (active)
COc1ccc(-c2noc(CN(C)S(=O)(=O)c3ccc(C)cc3)n2)cc1	40.2% (inactive)
CCn1c(SCC(=O)Nc2nccs2)nnc1-c1ccncc1	66.7% (active)
